Screens (PubChem BioAssay)
A selection: hits, their analogues and other compounds. The true share with any hit is near 1.8%.
EBV gp42 block: blocks Epstein-Barr virus glycoprotein 42 binding; 220,000 tested, 0.42% active; Fluorescence polarization binding assay, mP read-out; Q1HVG2; inhibition, % (tested at 21.74 µM); in the data active means inhibition above about 50%
PABP polyA inh: PABP-poly(A) binding inhibition | P11940 | PABP-poly(A) RNA binding, fluorescence polarization | calls only at 35 µM | 290,000 tested, 1% active | AID 2014;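 further: calls also rest on retests at 20 µM and on dose response follow-up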
Target sequence (P11940 whole entry, looked up): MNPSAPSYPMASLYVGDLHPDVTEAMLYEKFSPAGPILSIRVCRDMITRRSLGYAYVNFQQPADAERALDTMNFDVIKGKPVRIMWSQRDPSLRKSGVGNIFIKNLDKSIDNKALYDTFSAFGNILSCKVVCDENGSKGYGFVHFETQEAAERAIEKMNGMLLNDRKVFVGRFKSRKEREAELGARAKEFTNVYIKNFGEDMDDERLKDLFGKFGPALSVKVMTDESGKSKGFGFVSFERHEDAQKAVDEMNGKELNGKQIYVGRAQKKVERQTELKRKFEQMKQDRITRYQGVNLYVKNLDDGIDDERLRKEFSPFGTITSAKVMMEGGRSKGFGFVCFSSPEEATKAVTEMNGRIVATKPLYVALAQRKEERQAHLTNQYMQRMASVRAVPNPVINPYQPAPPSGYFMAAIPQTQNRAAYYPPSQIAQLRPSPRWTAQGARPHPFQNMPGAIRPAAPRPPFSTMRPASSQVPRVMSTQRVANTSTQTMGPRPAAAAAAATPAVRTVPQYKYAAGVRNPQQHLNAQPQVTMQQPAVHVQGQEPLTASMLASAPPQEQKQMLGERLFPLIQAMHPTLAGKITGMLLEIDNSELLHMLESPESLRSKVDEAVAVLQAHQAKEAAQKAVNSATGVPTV
MLLE-PAM2 inh: blocks PAM2 peptide binding to the PABP1 MLLE domain; inhibition, % at 20 µM; 360,000 tested, 0.36% active; P11940; GST-MLLE / FITC-PAM2 fluorescence polarization; in the data active means inhibition above about 35%, passing the limit was not always enough
eIF4H FP inh: inhibitors of RNA binding by human eIF4H | 290,000 tested, 0.94% active | Q15056 | eIF4H fluorescence polarization binding assay | inhibition, % at 35 µM | AID 2012;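 further: calls also rest on retests at 20 µM and on dose response follow-up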
MEX-5 binding: C. elegans MEX-5 TCR-2 RNA binding activity. 300,000 tested, 0.38% active. activity score (negative = inhibition of binding), % at 10 µM. AID 1832. MEX-5/FITC-TCR2 RNA binding, fluorescence polarization; active compounds read low;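 active means inhibition past about -25% in most replicates, and total fluorescence under double the plate's negative control median, limit read from the data; inconclusive means replicates evenly split on the limit, or fluorescence at least double controls; inactive means too little inhibition in most replicates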
Large screens that a line does not name were inactive. Unless noted, how the calls were made is not given here.

COc1ccc(C2=CC(c3ccc(Cl)cc3)n3cnnc3N2)cc1OC (stereo not drawn)	EBV gp42 block 54.7
CCCCn1c(=O)[nH]c2nc3cc(NC(C)=O)ccc3nc2c1=O	EBV gp42 block 79, PABP polyA inh active, eIF4H FP inh 98
O=C(CC1CC2CCC1C2)N1CCN(S(=O)(=O)c2ccc(C(F)(F)F)cc2)CC1 (stereo not drawn)	none (no result: EBV gp42 block, PABP polyA inh, eIF4H FP inh, MEX-5 binding)
CC(C)C1Nc2ccc(S(N)(=O)=O)cc2C2C=CCC21 (stereo not drawn)	none
Cc1nnc(N2C(=O)C(O)=C(C(=O)c3ccco3)C2c2ccc(C(C)(C)C)cc2)s1 (stereo not drawn)	none
CCN1C(=O)[C@H]2[C@@H](c3ccc(C)cc3)N[C@]3(CCCN(Cc4ccco4)C3=O)[C@H]2C1=O	none (no result: EBV gp42 block, PABP polyA inh, eIF4H FP inh, MEX-5 binding)
COc1ccccc1C(=O)NC(=S)N1CCCc2ccccc21	PABP polyA inh active
Cc1cccc(/N=C/c2c(O)cc(C)oc2=O)n1	PABP polyA inh active, eIF4H FP inh 78
CCOC(=O)Cc1nc2ccccc2n(CC#N)c1=O	MEX-5 binding -33.4
CCCCc1ccc(/C=C2/C(=O)ON=C2c2ccccc2)s1	none
Cc1ccc2c(c1)c1c3n2CCN=C3CCC1	PABP polyA inh active, eIF4H FP inh 59
Cc1cccc(C(C)C)c1NC(=O)COC(=O)CCC(=O)N(CC(C)C)c1c(N)n(CC(C)C)c(=O)[nH]c1=O	none (no result: EBV gp42 block, PABP polyA inh, eIF4H FP inh, MEX-5 binding)
CCOc1ccccc1N1CC(C(=O)Nc2cc(S(=O)(=O)N3CCOCC3)ccc2OC(C)C)CC1=O (stereo not drawn)	none (no result: EBV gp42 block, PABP polyA inh, eIF4H FP inh, MEX-5 binding)
O=C1C=CC(=Nc2ccc(F)cc2)O1	MLLE-PAM2 inh 40 (no result: EBV gp42 block, PABP polyA inh, eIF4H FP inh, MEX-5 binding)
c1ccc(CNc2nc(NCCc3ccncc3)c3sccc3n2)cc1	none (no result: EBV gp42 block, PABP polyA inh, eIF4H FP inh, MEX-5 binding)
CCOc1ccc(C(Nc2cccnc2)c2cc(Cl)c3cccnc3c2O)cc1 (stereo not drawn)	PABP polyA inh inconclusive, eIF4H FP inh inconclusive
CC1CCCCN1CC(=O)Nc1sc2c(c1C#N)CCC2 (stereo not drawn)	PABP polyA inh active, eIF4H FP inh 69
Cc1ccc(/C=N/NC(=O)c2cc(-c3ccncc3)nc3ccccc23)o1	none (no result: EBV gp42 block)
COc1ccc2cc(C(c3nnnn3C3CCCC3)N3CCc4ccccc4C3)c(=O)[nH]c2c1 (stereo not drawn)	MLLE-PAM2 inh 41
Nc1nnc2cc(Br)ccc2n1	MLLE-PAM2 inh 75.2 (no result: EBV gp42 block, PABP polyA inh, eIF4H FP inh, MEX-5 binding)
N#Cc1ccccc1S(=O)(=O)N1CCN(C(=O)CN(Cc2ccco2)Cc2cccs2)CC1	none (no result: EBV gp42 block, PABP polyA inh, eIF4H FP inh, MEX-5 binding)
COc1cc(C)c(CNc2cccc(C)c2)cc1C	none
Cc1cc(-n2ccnc2)n2c(nc3ccccc32)c1C#N	none
COc1ccc(OC)c2c1C(=O)C(Cl)=C(Cl)C2=O	MLLE-PAM2 inh 58
C[C@@H]1CN([C@@H](C)CO)C(=O)c2cc(Br)cnc2O[C@H]1CN(C)Cc1cccc(C(=O)O)c1	none (no result: EBV gp42 block, PABP polyA inh, eIF4H FP inh, MEX-5 binding)
O=c1nc(Nc2cccc(Cl)c2)oc2cc(Cl)oc(=O)c12	PABP polyA inh active
CC1=NN(c2ccc(Cl)c(C(=O)O)c2)C(=O)/C1=C\c1ccc(-c2ccc(C(=O)O)cc2)o1	eIF4H FP inh 52
CC(=O)c1ccc(S(=O)(=O)N2CCN(c3ccnc4cc(Cl)ccc34)CC2)cc1	none (no result: EBV gp42 block, PABP polyA inh, eIF4H FP inh, MEX-5 binding)
Nc1nnc(SCc2ccccc2Cl)s1	PABP polyA inh active, eIF4H FP inh 7.2
Cc1ccccc1/C=C/c1cccc[n+]1C	none (no result: EBV gp42 block, PABP polyA inh, eIF4H FP inh)
O=C1C=C(C#Cc2ccccc2)C[C@@H](c2ccc(F)cc2)C1	none (no result: EBV gp42 block, PABP polyA inh, eIF4H FP inh, MEX-5 binding)
COCCn1c(=N)c(S(=O)(=O)c2ccc(Br)cc2)cc2c(=O)n3ccccc3nc21	MEX-5 binding -45.1 (no result: EBV gp42 block, PABP polyA inh, eIF4H FP inh)
CSc1nc(N(CCO)CCO)c2sc3nc(-c4ccco4)c4c(c3c2n1)CCC4	EBV gp42 block 56, PABP polyA inh active, eIF4H FP inh 89
O=C(OCC(=O)N1CCN(C(=O)c2ccco2)CC1)c1cc(-c2ccc(Cl)c(Cl)c2Cl)nc2ccccc12	none
CCNC(=O)COC(=O)c1cc(-c2ccco2)nc2ccccc12	PABP polyA inh active, eIF4H FP inh 89
CCCCCCc1cc2cc(S(=O)(=O)c3ccc(Cl)cc3)c(=O)oc2cc1O	none
O=C(O)CNC(=O)CC1S/C(=N/N=C2\CSC(=O)N2)NC1=O (stereo not drawn)	MLLE-PAM2 inh 41.9
Cc1ccc(S(=O)(=O)/C(C#N)=C/c2c(N3CCN(Cc4ccccc4)CC3)nc3ccccn3c2=O)cc1	PABP polyA inh active, eIF4H FP inh inconclusive (no result: EBV gp42 block)
COc1nc(NCCc2ccc(OC)c(OC)c2)nc(OC)n1	none
CCCCC(=O)N(C)c1c(C)nc2ccc(C(=O)NCCN(C)C)cn12	none (no result: EBV gp42 block, PABP polyA inh, eIF4H FP inh, MEX-5 binding)
O=C1C(Nc2cccc(O)c2)=C(N2CCCCC2)C(=O)c2ccccc21	MLLE-PAM2 inh 49
N=c1oc2cc(O)ccc2cc1C(=O)Nc1ccccn1	EBV gp42 block 76.6, eIF4H FP inh inconclusive (no result: MLLE-PAM2 inh, MEX-5 binding)
CCCNC(=O)C1(C)CCN(C(=O)Cc2ccc(OC)c(OC)c2)C1 (stereo not drawn)	none (no result: EBV gp42 block, PABP polyA inh, eIF4H FP inh, MEX-5 binding)
CCn1c(=N)c(S(=O)(=O)c2ccc(Cl)cc2)cc2c(=O)n3ccccc3nc21	PABP polyA inh active, eIF4H FP inh 83.1 (no result: MLLE-PAM2 inh)
O=C(NCc1c(Cl)cccc1Cl)c1[nH]c(C(F)(F)F)nc1-c1ccccc1	none (no result: EBV gp42 block, PABP polyA inh, eIF4H FP inh, MEX-5 binding)
COc1ccc(C2C(C(=O)c3cccs3)=C(O)C(=O)N2c2cccc(C)n2)cc1 (stereo not drawn)	none
O=C1NC(=S)/C(=C\c2ccc(-c3ccccc3Cl)o2)S1	EBV gp42 block 60, eIF4H FP inh inconclusive, MEX-5 binding -42
COc1ccc2c(c1)n([O-])c1c([n+]2=O)CCC1	none (no result: MLLE-PAM2 inh)
COc1ccc(C#Cc2cnc3c(c2)C(=O)N([C@H](C)CO)C[C@@H](C)[C@H](CN(C)C(=O)CN(C)C)O3)cc1	none (no result: EBV gp42 block, PABP polyA inh, eIF4H FP inh, MEX-5 binding)
CCCOc1cccc(C2C(C(=O)c3ccco3)=C(O)C(=O)N2c2nnc(C)s2)c1 (stereo not drawn)	PABP polyA inh inconclusive, eIF4H FP inh inconclusive, MEX-5 binding -32 (no result: EBV gp42 block)
CCN(Cc1cc2ccc(C)cc2[nH]c1=O)C(=O)c1cccnc1	PABP polyA inh active, eIF4H FP inh 84.1 (no result: MLLE-PAM2 inh)
C[n+]1ccccc1/C=C/c1ccccc1Cl	PABP polyA inh active, eIF4H FP inh 79 (no result: EBV gp42 block)
O=C(Nc1ccc2c(c1)OCO2)c1cc(C2CCCCN2C(=O)c2ccccc2)on1 (stereo not drawn)	none (no result: EBV gp42 block, PABP polyA inh, eIF4H FP inh, MEX-5 binding)
Cc1cccc(C2Nc3cccc4cccc(c34)N2)c1	eIF4H FP inh 53 (no result: EBV gp42 block)
C=C(C)C(=O)Nc1cccc(C2=NOC3(C2)C[C@H](C(N)=O)N(C(=O)COc2ccc(Cl)cc2)C3)c1 (stereo partly drawn)	PABP polyA inh active, eIF4H FP inh 86
CSc1nsc(SCC(=O)NCc2ccccc2)n1	MLLE-PAM2 inh 40.1 (no result: EBV gp42 block)
COc1cccc(-c2cccc3c2NC(=O)C3(C)Cc2cccc(F)c2)c1 (stereo not drawn)	none (no result: EBV gp42 block, PABP polyA inh, eIF4H FP inh, MEX-5 binding)
Cn1cc(/C=N/NC(=O)c2cc3cc(Br)ccc3o2)c2ccccc21	none
O=C(O)COc1ccc(/C=C/c2nc(-c3ccccc3O)n[nH]2)cc1	MEX-5 binding -101.4 (no result: EBV gp42 block)
